Source: the supplement of paper PMC10338343
± gives the standard deviation.

System: MILI (PIWIL2) piRISC loaded with L1MC piRNA (26 nt)
Assay: pre-steady-state target cleavage rate (min^-1); guide: L1MC piRNA 5'p-UAACUAAAUACUAUGCAAGCUGUAGG; MIWI and MILI are mouse PIWI proteins and EfPiwi is from a freshwater sponge; tags in brackets are library labels; higher = faster piRNA-guided slicing of the target
Method in brief: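 The pre-steady-state cleavage rate came from a burst-and-steady-state fit to pooled data from three Cleave-'n-Seq trials, in which uncleaved targets were sequenced and normalised to depth and to weakly complementary targets. Each reaction held 0.1 nM transcribed, DNA-blocked target RNA library and 1 nM active affinity-purified piRISC carrying one synthetic guide, with or without 500 nM GTSF1 partner protein, in HEPES–potassium acetate buffer at 33 °C for 0–8 or 0–960 min. k3 was capped at 0.0001 min^-1.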

[1] = auxiliary factor: 500 nM mouse GTSF1
[2] = auxiliary factor: none (no GTSF1)

| Sequence | pre-steady-state target cleavage rate [1] | pre-steady-state target cleavage rate [2] |
| --- | --- | --- |
| UCCUGCUACAGCUUGCAUUGAAUUUAGUUA | 0.0223 ± 0.0052 | 0.00353 ± 0.0025 |
| UCCUGGAACAGGUUGCAUACUAUUUAGUUA | 0.0491 ± 0.0087 | 0.00363 ± 0.002 |
| UCCUGGAUGAGGUUGCAUAGUAUUAAGUUA | 0.0422 ± 0.018 | 0.00493 ± 0.0031 |
| UCCUGGAUGUCGUUGUAUAGUAUUUAGUUA | 0.151 ± 0.017 | 0.0105 ± 0.0023 |
| UCCUCCUUACAGCUUGCAUAGUAUUUAGUUA | 0.301 ± 0.014 | 0.011 ± 0.0028 |
| UCCUGGAUGUCCUUGCUUAGUUUUUAGUUA | 0.0152 ± 0.0067 | 0.00494 ± 0.0023 |
| UCCUGGAUGUGCUUGCAUAGAUUUUAGUUA | 0.00729 ± 0.0044 | 0.00375 ± 0.0024 |
| UCCUGGAUGUGCUAGGAUAGUAUUUAGUUA | 0.103 ± 0.014 | 0.00564 ± 0.0022 |
| UCCUGGAUGUCGAUGCAUAGUACUUUAGUUA | 0.0153 ± 0.0039 | 0.00479 ± 0.0029 |
| UCCUGGUACAGCUUGCUAAGUAUUUAGUUA | 0.123 ± 0.015 | 0.00432 ± 0.0026 |
| UCCUGGAUGAGCUUGCAUAGAUUUUAGUUA | 0.0099 ± 0.0044 | 0.00304 ± 0.0029 |
| UCCUGGAUGUGGUUGCAUACUAUUUAGUUA | 0.0175 ± 0.0072 | 0.00525 ± 0.0036 |
| UCCUGGAUGUCGUUGCAUAGUAUAAAGUUA | 0.0728 ± 0.018 | 0.00407 ± 0.0022 |
| UCCUGGAUGUCGUUGCAUAGUAUUAUAGUUA | 0.173 ± 0.03 | 0.00429 ± 0.0034 |
| UCCUGGAUGUCCUUGGAUAGUUUUUAGUUA | 0.0144 ± 0.0045 | 0.00344 ± 0.0027 |
| UCCUGGAUGUGGUUGCAUAGUAUAUAGUUA | 0.158 ± 0.023 | 0.00921 ± 0.0037 |
| UCCUGGUACAGCUUGCAUUGAAUUUAGUUA | 0.047 ± 0.015 | 0.00399 ± 0.0037 |
| UCCUCCUAGAGCUUGCAUAGUAUAUAGUUA | 0.249 ± 0.029 | 0.00315 ± 0.0025 |
| UCCUCCAACAGCUUGGAUAGUAUUUAGUUA | 0.269 ± 0.0097 | 0.00646 ± 0.0021 |
| UCCUGGUACAGCUUGCAUAGUGAUUUAGUUA | 0.0336 ± 0.01 | 0.00917 ± 0.0038 |
| UCCUGGAUGAGGUUGCAUUGUAUUUAGUUA | 0.0484 ± 0.01 | 0.00431 ± 0.0027 |
| UCCUGCCUACAGCUUGCAUAGUAUUUAGUUA | 0.342 ± 0.022 | 0.0113 ± 0.0037 |
| UCCUGCUACAGCUUGGCAUAGUAUUUAGUUA | 0.307 ± 0.051 | 0.00405 ± 0.0027 |
| UCCUGGUACAGGUUGCAUAGUAUAUAGUUA | 0.42 ± 0.089 | 0.00855 ± 0.0029 |
| UCCUGGAUGUCCUUGCUUACUAUUUAGUUA | 0.016 ± 0.0064 | 0.00305 ± 0.0023 |
| UCCUCCUACAGCUAGCUUAGUAUUUAGUUA | 0.206 ± 0.017 | 0.00491 ± 0.0019 |
| UCCUGGAUGUGCUUGCUUAGUAUAUAGUUA | 0.0668 ± 0.011 | 0.00411 ± 0.0025 |

| Sequence | pre-steady-state target cleavage rate [1] | pre-steady-state target cleavage rate [2] |
| --- | --- | --- |
| UCCUGGUACAGCUUCCAUUGUAUUUAGUUA | 0.113 ± 0.039 | 0.00415 ± 0.0035 |
| UCCUGGAUGUCGUUGCAUAGUAUUUAGUAA | 0.191 ± 0.03 | 0.00351 ± 0.0029 |
| UCCUCCUGCAGCUUGCAUAGUAUUUAGUUA | 0.301 ± 0.018 | 0.0088 ± 0.0027 |
| UCCUGGAUGUCGUUGCAUAGUUAUUUAGUUA | 0.00477 ± 0.0039 | 0.00324 ± 0.003 |
| UCCUGGAUGAGCUUGGUUAGUAUUUAGUUA | 0.195 ± 0.02 | 0.0158 ± 0.0039 |
| UCCUGGAUGUCCAAGCAUAGUAUUUAGUUA | 0.0263 ± 0.0097 | 0.00547 ± 0.0023 |
| UCCUGGAUGUGGUUGCAUAGUAAUUAGUUA | 0.162 ± 0.034 | 0.00751 ± 0.0032 |
| UCCUGCUACAGCAAGCAUAGUAUUUAGUAA | 0.281 ± 0.026 | 0.00383 ± 0.0032 |
| UCCUGGAUCACGUUGCAUAGUAUUUAGUAA | 0.18 ± 0.024 | 0.00365 ± 0.0029 |
| UCCUGGAUGUCGUUGCAUAGUAUUUAGUUC [g2:g18:cont:t1C] | 0.0984 ± 0.01 | 0.00738 ± 0.0026 |
| UCCUGGUACAGCUUGCAUAGUUAUUUAGUUA | 0.0143 ± 0.0076 | 0.00549 ± 0.0044 |
| UCCUGGAUCAGCUUGCAAUGUAUUUAGUAA | 0.0826 ± 0.014 | 0.00611 ± 0.0022 |
| UCCUGGAUGUCCUUGCGUAGUAUUUAGUUA | 0.0231 ± 0.0068 | 0.0122 ± 0.0025 |
| UCCUGGAUGAGCUUGAUAGUAUUUAGUUA | 0.017 ± 0.0068 | 0.00442 ± 0.0028 |
| UCCUGGAUCAGCAUGCAUAGUAUUUUGUUA | 0.16 ± 0.021 | 0.00405 ± 0.0024 |
| UCCUGGAUCAGCUUGCAAAGUAUAUAGUUA | 0.104 ± 0.012 | 0.00771 ± 0.0027 |
| UCCUGGAUGUGCUUCCUUAGUAUUUAGUUA | 0.0394 ± 0.0077 | 0.00557 ± 0.0022 |
| UCCUGGUACAGCUUGGUAAGUAUUUAGUAA | 0.18 ± 0.034 | 0.00367 ± 0.0027 |
| UCCUGGAUGAGCUUGCAAAGUAUUAAGUUA | 0.0742 ± 0.012 | 0.00449 ± 0.0026 |
| UCCUGGAUGUCGAUGCUUAGUAUUUAGUUA | 0.019 ± 0.0053 | 0.00602 ± 0.0019 |
| UCCUGCUCACAGCUUGCAUAGUAUUUAGUUA | 0.351 ± 0.019 | 0.0111 ± 0.0037 |
| UCCUGGAUGUGCUUGCUUACUAUUUAGUUA | 0.0117 ± 0.005 | 0.00477 ± 0.0024 |
| UCCUGGAUGUGCUUGGAUAGUAUUUAGUUA | 0.115 ± 0.013 | 0.00702 ± 0.0024 |
| UCCUGGAUCAGCUUGCUUAGUAUAUAGUUA | 0.234 ± 0.014 | 0.00803 ± 0.0031 |
| UCCUGGAUCAGCUAGCAUAGUAUUUUGUUA | 0.19 ± 0.021 | 0.00333 ± 0.0023 |
| UCCUGGUACUGCUUGCAUAGUUUUUAGUUA | 0.0403 ± 0.012 | 0.00996 ± 0.0046 |
| UCCUGGUACAGGUUGCAUAGUAUUUUGUUA | 0.189 ± 0.042 | 0.0111 ± 0.0045 |
